Hit rate of the full screen: of about 6,200 compounds, about 2,900 (47%) were called active. No stated cut-off is given here; in the data, active means inhibition above about 50%; inactive means the rest. So high a share suggests a set chosen from earlier hits. This is one part of the list.

This assay is described as follows: Mycobacterium tuberculosis growth inhibition, primary screen (AID 1259343). Particulars: inhibition: at 10 µM, stronger effect = higher value; outcome: 10 uM.
In the case of `O=C(CC1CCCC1)Nc1ccc(S(=O)(=O)C(F)F)cc1`, the inhibition is 11.8% (inactive). As to `Cc1csc(C(C#N)=Cc2cccc(O)c2)n1`, the inhibition is 88.7% (active).

Consider `CC(C)Cc1nc(CS(=O)(=O)C/C=C/c2ccccc2)no1`, for which the inhibition was 43.6% (inactive).

On to `CN(Cc1nc(-c2cccc(Cl)c2)no1)C1CCCCC1`, for which the inhibition is 74.3% (active).

With `CN(CC(F)(F)C(F)F)S(=O)c1ccc2ccccc2c1` (stereo unspecified), the inhibition was 49% (inactive).

Consider `CC(=O)Nc1cccc(N=C2NN=C(C34CC5CC(CC(C5)C3)C4)CS2)c1`, for which the inhibition was 35.4% (inactive). In the case of `O=C1c2ccc([N+](=O)[O-])cc2C(=O)N1CNc1ccc2c(c1)oc1ccccc12`, the inhibition is 86.3% (active). Turning to `CCc1c(C)nc(-n2nc(C)cc2NC(=O)c2ccc(OC)cc2OC)[nH]c1=O`, the inhibition was -4.11% (inactive). In the case of `Cc1ccccc1N1CCN(Cc2ccc(C#CCO)s2)C(C)C1` (stereo unspecified), the inhibition is 76.9% (active). The figure for `CCCc1ccc(C(O)c2ncc(-c3ccccc3F)[nH]2)cc1` (stereo unspecified) is 21.1% (inactive); for `CC[n+]1c(C)csc1Nc1ccc(N=Nc2ccccc2)cc1` it is -14.7% (inactive).

For `CC(C)CN(CC(=O)Nc1cc(C(C)(C)C)nn1-c1ccc(Cl)c(Cl)c1)C(=O)Nc1ccc(C(F)(F)F)cc1`, the inhibition is 38.3% (inactive). The result for `OC(c1ccccc1)c1nc(/C=C/c2ccccc2)cs1` (stereo unspecified) reads 47.4% (inactive); that for `Cc1csc(NC(=O)c2ccc(COc3cccc4c3OC(C)(C)C4)cc2)n1`, 92.8% (active).

On to `Cc1cc(NC(C)C(=O)N(C)Cc2ccccc2)ccc1Br` (stereo unspecified), for which the inhibition was 50.4% (active).

As for `CSC(Nc1ccc(Br)cc1)=C(C#N)C#N`, the inhibition was 101% (active). With `CCOC(=O)c1cccc(NC(=O)NC/C=C(\C)CCC=C(C)C)c1`, the inhibition was 88.1% (active).

As for `O=c1cc(-c2ccccc2)oc2cc(O)c(O)cc12`, the inhibition was 95.7% (active). As for `CC(C)CNC(=O)c1cn(Cc2ccc(F)cc2)nc1OCc1ccc(F)cc1`, the inhibition is 13.6% (inactive). The figure for `CCCCCCCOc1ccc(C(C)=NOC)cc1` is 41.4% (inactive). The figure for `Nc1ncc(Cc2ccc(F)cc2)s1` is 93% (active). The result for `Cc1nn(CO)c(C)c1Sc1ccc(Br)cc1` reads 36.4% (inactive); that for `COC(=O)c1ccc(Cn2ncc(Cl)c(Cl)c2=O)o1`, 75.5% (active).

With `CCCCc1ccc(N=Cc2c(C)c(C#N)c(=O)n(CCCC)c2O)cc1`, the inhibition is 4.37% (inactive). The figure for `CCNC(=O)Cc1csc(SCc2ccc(C)cc2)n1` is 72.3% (active). With `CN(C)C(=O)CSc1nnc(-c2ccc(Cl)cc2)n1C`, the inhibition is 0.36% (inactive). The result for `CC(C)CNC(=O)c1c(O)nc2sccn2c1=O` reads 55.9% (active); that for `CC(C)c1ccc2c(c1O)CC[C@H]1C3=C(CC[C@]21C)C(=O)OC3`, 45% (inactive). As to `NC(Cc1ccccc1)c1csc(Nc2nncc3ccccc23)n1` (stereo unspecified), the inhibition was 89.8% (active). The result for `Brc1ccccc1OCc1cnn(-c2ccccc2)n1` reads 21.9% (inactive); that for `CCC1=NOC(c2nc3sc(C(C)(C)C)cc3c(=O)[nH]2)C1` (stereo unspecified), 25.8% (inactive).

Consider `S=c1[nH]nc(-c2cccc(Br)c2)o1`, for which the inhibition was 62.1% (active).

On to `O=S(=O)(Nc1cc(F)ccc1F)c1ccc(Cl)cc1F`, for which the inhibition is 64.4% (active).

With `O=S(=O)(Nc1ccc(Cl)cc1)c1ccc(Cl)s1`, the inhibition is -18.5% (inactive). The result for `CN(C)C(=O)CSc1ncnc2sc3c(c12)CCCC3` reads 85.3% (active); that for `COCCCN=C1NN=C(c2cc(C)n(Cc3ccco3)c2C)CS1`, 63.8% (active); that for `Cc1cc(-c2n[nH]c(=S)o2)c(C)n1-c1ccccc1`, 70.3% (active). The result for `CC(C)Cn1c(-c2ccco2)nc2c(c(=O)c3ccccc3n2C)c1=O` reads -27.4% (inactive); that for `O=S(=O)(Nc1cc(Cl)ccc1O)c1cc(Br)ccc1Br`, 105% (active). In the case of `CC1COCCN1C(=O)NC(c1cc(F)ccc1F)C1CC1` (stereo unspecified), the inhibition is -42.7% (inactive). The figure for `N#CCSc1nnc(-c2ccc3c(c2)OCO3)o1` is 97.5% (active); for `CCc1c(C)nc(-n2nc(C)cc2NC(=O)c2cc(C(F)(F)F)cc(C(F)(F)F)c2)[nH]c1=O` it is -3.31% (inactive). With `CCC(C)NC(=O)Cc1csc(SCc2ccc(C)cc2)n1` (stereo unspecified), the inhibition is -14.8% (inactive). The figure for `CCc1ccc(C(=O)Nc2ccc(Br)cc2)s1` is 73.9% (active); for `Cc1ccccc1C1CCCN(C(=O)c2cc(COc3cccc4cnccc34)on2)C1` (stereo unspecified) it is 46.4% (inactive). The result for `O=C(C=Cc1ccc2c(c1)OCO2)c1ccc(Br)cc1` reads -39.3% (inactive). The figure for `CC(C)n1nccc1-c1nnc(NC(=O)c2ccccc2)o1` is 100% (active).

For the molecule `FC(F)(F)c1ccc2c(c1)Oc1sc(Cl)cc1NC2=S`, the inhibition was 92% (active).

Turning to `CCc1c(C)nc(-c2cccc(C(F)(F)F)c2)nc1N1CCNCC1`, the inhibition was 33.2% (inactive).

With `CC(=O)c1ccc(OC(=O)COc2ccc(Oc3ccc(C)cc3)cc2)cc1`, the inhibition was 88.7% (active). The result for `N#CC1=C(NC(=O)c2ccc(COc3ccc(Cl)cc3)cc2)CCC1` reads 82.1% (active); that for `COC(=O)c1ccc(C=CC(=O)c2ccc(OC)cc2)cc1`, 47.6% (inactive); that for `CN(Cc1ccsc1)C(=O)CCc1nnc(CCCc2ccccc2)o1`, “inactive”. For the molecule `Cc1cccc(CO[C@]2(C(=O)NCC3CCCO3)CC(OCc3ccc(F)cc3)[C@H](O)[C@H](O)C2)c1` (stereo partly specified), the inhibition is -13% (inactive). The figure for `c1ccc(Sc2c(-c3ccccc3)nc3sccn23)cc1` is 34.5% (inactive); for `CNS(=O)(=O)c1ccc2c(c1)CCN2C(=O)c1ccc(F)cc1F` it is 32% (inactive); for `CC1=NOC(C(=O)Nc2ccccc2OCCCc2ccccc2)C1` (stereo unspecified) it is 55.6% (active). The result for `Nn1ccc2nc3ccn(CCC4=CCCCC4)c(=O)c3cc2c1=O` reads 85.4% (active); that for `COC(=O)C1CCN(C(=O)COc2ccc3ccccc3c2Br)CC1`, -1.48% (inactive). The figure for `CCC1CCc2c(sc3nc[nH]c(=O)c23)C1` (stereo unspecified) is 51.2% (active); for `Oc1ccc2oc3c(c2c1)CCCC3` it is 44.4% (inactive); for `Fc1ccccc1CON=C1CCN(c2ncccn2)CC1` it is 83.5% (active).

Turning to `Brc1ccc(OCCOc2cccc(-n3cnnn3)c2)cc1`, the inhibition is 69.1% (active).

Regarding `COc1cccc2c1OCCCN(Cc1nc(Cc3ccccc3Cl)no1)C2`, the inhibition was 14.3% (inactive). For the molecule `Cc1cccc(Cn2c(SC(C)C)nc3c2c(=O)n(C)c(=O)n3C)c1`, the inhibition was 81.2% (active).

As for `O=[N+]([O-])c1ccc(Cl)c(S(=O)(=O)Oc2cccc3ccccc23)c1`, the inhibition was 20.7% (inactive). The figure for `CCc1sc(C(=O)OCC(=O)N(C)CC(=O)Nc2ccc(C)cc2)cc1C` is -39.5% (inactive); for `S=c1[nH]nc(-c2ccc(Br)cc2)o1` it is 80.5% (active).

With `Cc1nc(NC(=O)c2cccc(Br)c2)oc1C`, the inhibition was 94.3% (active).

As for `Cc1cnn(CCc2nc(-c3cc(Br)cs3)no2)c1`, the inhibition is 36.5% (inactive). The figure for `CCCOCCn1cc(C2CC=CCC2)nn1` (stereo unspecified) is 75.7% (active); for `CC(C)(C)C(=O)Nc1nc(CC23CC4CC(CC(C4)C2)C3)cs1` it is 38% (inactive). Regarding `CCCCc1ccc(NC(=O)/C=C/c2cnn(C)c2C)cc1`, the inhibition was 93.3% (active). With `O=C(N=C1N=C2N=CC=CN2Cc2ccccc21)Nc1ccc(Cl)c(Cl)c1`, the inhibition was 88% (active).

For the molecule `O=C(Nc1ccc(Oc2ccccc2F)cc1)C1CCN(C(=O)C2=CCCC2)CC1`, the inhibition was 90.8% (active).

With `O=C1CC(c2ccc(O)cc2)Oc2ccccc21` (stereo unspecified), the inhibition is 72.9% (active). The figure for `N#CC(=Cc1ccc(O)cc1)c1ccc([N+](=O)[O-])cc1` is 27.9% (inactive). The result for `Cc1ccc(-c2nc3c(NCc4cccc(N(C)C)c4)nccc3[nH]2)cc1` reads 65.2% (active); that for `CNS(=O)(=O)c1ccc(C(=O)Nc2ccc(C)c(C)c2)o1`, -15.4% (inactive); that for `CCCNC(=O)C1(C)CCN(Cc2csc(-c3ccc(Cl)cc3)n2)C1` (stereo unspecified), 30.7% (inactive). Consider `Cc1cn2nc(Sc3ccc4c(c3)OCCCO4)sc2n1`, for which the inhibition was 33.4% (inactive). As for `CN(Cc1cccc(C(=O)Nc2cn(C)nn2)c1)CC1Cc2ccccc2O1` (stereo unspecified), the inhibition is 86.5% (active). `COc1cc2c(=O)[nH]c(-c3ccccn3)nc2cc1OC(F)F`: the inhibition is 43.2% (inactive). The result for `CC1(C)C(C(Cl)Cl)C2(Cl)C(Cl)C(Cl)C1(Cl)C2(Cl)Cl` (stereo unspecified) reads 76.2% (active); that for `CN(C)c1ccc(C(=C2C=CC(=[N+](C)C)C=C2)c2ccc(N(C)C)cc2)cc1`, 59.1% (active); that for `CC(=O)Nc1ccc(/C=C2\C(=O)c3c(O)ccc(Cl)c3C2C)cc1` (stereo unspecified), 28.3% (inactive). The figure for `O=C(O)c1csc(-c2ccc(Cl)cc2Cl)n1` is 39.2% (inactive); for `COc1ccc(-n2ccnc2CN2CCc3c([nH]c4ccccc34)C2c2ccccn2)cc1` (stereo unspecified) it is “inactive”; for `COc1cccc(Cc2nsc(Oc3ccc(CC(=O)O)cc3)n2)c1` it is 88.3% (active). The result for `OC(c1cn2cc(-c3ccc(F)cc3)nc2s1)(C(F)(F)F)C(F)(F)F` reads 15.3% (inactive); that for `O=C1Nc2ccc(Br)cc2C12Nc1ccccc1S2` (stereo unspecified), 5.83% (inactive); that for `Cc1nc(Cl)sc1S(=O)(=O)NCC(C)c1ccccc1` (stereo unspecified), 24.9% (inactive). `Ic1cccc(-c2nnc(-c3ccccc3)o2)c1`: the inhibition is 103% (active). The result for `CCCC(C)NC(=O)c1cc(Cl)c[nH]1` (stereo unspecified) reads 10.3% (inactive).

In the case of `CCc1ccc(/C=C/S(=O)(=O)Nc2onc(C)c2C)cc1`, the inhibition was 68.3% (active). Turning to `N#Cc1ccc(/C=C/C(=O)N2CCN(Cc3ccc(Br)s3)CC2)cc1`, the inhibition is 28.6% (inactive). The result for `O=C1N(Cc2ccccc2)C(c2ccc(C(F)(F)F)cc2)C1(F)F` (stereo unspecified) reads 79.7% (active); that for `O=C(Nc1ccc(-c2cscn2)cc1)C1CCCN(C(=O)c2cccs2)C1` (stereo unspecified), 58.2% (active); that for `O=C(COC1CCCCC1)Nc1ccc(-c2nccs2)cc1`, -7.41% (inactive).

In the case of `O=C(OCC(=O)N(C1CCCCC1)C1CCCCC1)c1ccc([N+](=O)[O-])o1`, the inhibition was -1.53% (inactive). Consider `COc1ccc(OCc2cc(C(=O)NC(C)c3csc(C)n3)no2)c(Cl)c1` (stereo unspecified), for which the inhibition was 36.7% (inactive). For `COC(=O)c1ccc(CN(Cc2ccc(C)o2)C2CC2)o1`, the inhibition was 66.2% (active). The result for `O=C(Nc1ccc(N2CCc3ccccc32)cc1)C1CCOC1` (stereo unspecified) reads 74.7% (active); that for `Cc1cc(NC(=O)c2cc(Cl)ccc2Cl)n(-c2nc3c(c(=O)[nH]2)CCC3)n1`, 37.1% (inactive).

Consider `CC(C)c1ccc(C2NC(=O)C(O)=C2C(=O)c2cccs2)cc1` (stereo unspecified), for which the inhibition was 29% (inactive).

Regarding `Clc1ccc(N=C2SCC3CCCCN23)cc1` (stereo unspecified), the inhibition was -1.03% (inactive).

For orientation: inhibition means the drop in the measured response relative to a control, in per cent.

The values are drawn from PubChem BioAssay AID1259343 (VanderVen Lab, College of Veterinary Medicine, Cornell …, 2017).
